Compound activity deposited in PubChem BioAssay by National Center for Advancing Translational Sciences (NCATS).
hERG WT inh = KCNH2 (human, wildtype) channel inhibition; Q12809; U2OS, BacMam KCNH2, thallium flux FluxOr; stronger effect = lower value; activity change, % at 1.84 µM; hit rate 0.37% among 340,000;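 active = maximum activity change below -70%; inconclusive = maximum activity change between -70% and -50%; inactive = maximum activity change above -50%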; note: % is set by controls: 0 for no effect and ±100 for the full control effect
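U2OS cells were transduced with wild-type KCNH2 virus (2.03 x 10^8 / mL) for 4 h at room temperature, then cultured overnight at 37 C. Thallium flux was read with FluxOr dye. Rate constants were normalized to DMSO controls.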
KB-3-1 cytotox = kills parental KB-3-1 adenocarcinoma cells; hit rate 1.4% among 400,000; KB-3-1 viability, CellTiter-Glo ATP luminescence, 72 h; Potency, µM (series often up to 46.1 µM), usual class: cytotoxic; note: potency is the fitted concentration of half-maximal effect; % is set by controls: 0 for no effect and ±100 for the full control effect; nearly all actives have a fitted effect of over 60% in size
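Multi-concentration cytotoxicity screen in KB-3-1 cells grown in DMEM lacking phenol red with 10% FBS. After 72 h at 37 °C with compound, ATP-dependent luminescence was recorded.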
MCF10A rereplic = induces DNA re-replication in MCF 10a normal breast cells; MCF 10A DNA re-replication, Hoechst nuclear intensity, 48 h; Potency, µM (series often up to 46.1 µM), without a hit: top-dose activity, positive = re-replication, most hits filed as activators; hit rate 2.9% among 350,000; note: potency is the fitted concentration of half-maximal effect; % of control where 0% means no effect; nearly all actives have a fitted effect of over 50% in size
KB-V1 cytotox = KB-V1 MDR subline cytotoxicity | KB-V1 MDR cells viability, CellTiter-Glo, 72 h | Potency, µM (series often up to 46.1 µM), usual class: cytotoxic | hit rate 3.4% among 400,000 | AID 1347076; note: potency is the fitted concentration of half-maximal effect; % is set by controls: 0 for no effect and ±100 for the full control effect; nearly all actives have a fitted effect of over 60% in size
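Readout: CellTiter-Glo luminescence, 10 min after addition. Cells: KB-V1 MDR subline, 72 h at 37 degrees C with compound. Analysis: corrected, normalized data fitted to concentration-effect curves.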
KCNH2 3.1 block = inhibitors of human KCNH2 3.1 potassium channel isoform; AID 720553; hit rate 0.95% among 340,000; U2OS KCNH2 3.1, thallium flux FluxOr; stronger effect = lower value; activity change, % (tested at about 1.8 µM);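 active = maximum activity change below -70%; inconclusive = maximum activity change from -70% to -50%; inactive = maximum activity change above -50%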;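 note: thallium influx rate constant from kinetic fluorescence after stimulation buffer; % is set by controls: 0 for no effect and ±100 for the full control effect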
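Kinetic fluorescence (2 min after stimulation buffer) measures Tl+ influx through KCNH2 3.1 expressed by viral transduction in U2OS cells; the rate constant is normalized against DMSO controls serving as positive and negative references.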
SW480 rerep = inducers of DNA re-replication in SW480 colon cancer cells; SW480 DNA re-replication, Hoechst DNA content imaging, 48 h; Potency, µM (top dose mostly 46.1 µM), for the others: at the top dose re-replication activation, actives largely listed as activators; hit rate 1.8% among 340,000; note: potency is the fitted concentration of half-maximal effect; % of control where 0% means no effect; nearly all actives have a fitted effect of over 55% in size
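Treated cells incubate 48 hr (37 C, 5% CO2), are stained 40 min with Hoechst, and nuclear fluorescence is enumerated; a rise in nuclei with high DNA signal marks re-replication.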
* marks the source's active call; other numbers are inactive results; i = inactive; ? = inconclusive; nt = no result given; [ ] = another dose, or the depositor's remark. Hits are enriched below; roughly 7.6% of the tested compounds scored in any of these assays. Unless noted, calls come from the whole dose curve; as a rule, active = well fitted curve in the direction sought with a large enough effect; inconclusive = small, poorly fitted or top-dose-only effect, or another doubt; inactive = no such curve, though single readings can be large; an effect the other way counts as inactive or inconclusive.

SMILES	hERG WT inh	KB-3-1 cytotox	MCF10A rereplic	KB-V1 cytotox	KCNH2 3.1 block	SW480 rerep
Clc1ccc(-c2csc(N/N=C/c3cccnc3)n2)c(Cl)c1	?	?	?	i	-112*	?
Cc1nc(N2CCN(S(=O)(=O)c3ccccc3C#N)CC2)c2c(-c3ccccc3)csc2n1	0	?	25%	?	2	9%
CC(NC(=O)c1ccc2nc(CCc3ccccc3)oc2c1)c1ccccc1 (stereo unspecified)	nt	i	nt	i	nt	nt
CC1CCc2c(sc3nnn(CCCCOc4ccc(Cl)cc4)c(=O)c23)C1 (stereo unspecified)	nt	i	nt	i	nt	nt
CCOC(=O)C1=CN(Cc2ccc(OC)cc2)C=C(C(=O)OCC)C1c1cccs1	3	i	18µM*	?	-48	?
O=C(CSc1nc(-c2ccc(F)cc2)[nH]c1-c1ccc(F)cc1)Nc1ccc2c(c1)OCCO2	nt	?	nt	18µM*	nt	nt
CCC1CCCCN1C(=O)COc1cccc2c1CCN(C)C2=O (stereo unspecified)	3	i	-4%	21µM*	-9	-5%
CCOC(=O)[C@]12CCC=C1N(Cc1ccc(Cl)cc1Cl)C(=O)[C@H](CC(=O)N1CCN(C(=O)c3ccco3)CC1)C2	nt	i	nt	10µM*	nt	nt
Cc1ccc(Cl)cc1N1CCN(C(=O)c2cn(C)c3ccc(S(=O)(=O)N4CCCC4)cc3c2=O)CC1	nt	i	nt	i	nt	nt
COc1ccccc1CCC(=O)NNC(=O)c1cccs1	5	i	-2%	i	-8	-3%
O=C(N[C@@H](Cc1ccccc1)C(=O)NC1CCCCC1)c1ccco1	-2	i	15%	13µM*	11	0%
CCN(CC)C(=O)CSc1nnc(COc2ccccc2)n1N	-1	i	-2%	i	0	19%
COCCNC(=O)/C(C#N)=C/c1ccc(O)cc1	-5	i	-1%	i	2	-5%
CC(NC(=O)CCCCCCN1C(=O)c2ccccc2C1=O)c1ccc2c(c1)CCCC2 (stereo unspecified)	4	i	2%	i	nt	-2%
COCCCNC(=O)CCc1c(C)nc2nc(-c3cc(OC)cc(OC)c3)nn2c1C	nt	i	nt	i	nt	nt
O=C(CN(C1CCCCC1)S(=O)(=O)c1ccc(F)cc1)NCC1CCCO1 (stereo unspecified)	7	4.6µM*	?	?	8	1.2µM*
FC(F)(F)c1nc(N2CCCC2)ncc1-c1nnnn1-c1ccccc1	-12	?	16%	2.9µM*	0	10%
O=C1CC(/C=C/c2ccccc2)(C(=O)NC2CCCC2)N1c1ccc(S(=O)(=O)N2CCCC2)cc1 (stereo unspecified)	1	i	?	2.9µM*	0	12%
COc1ccc([C@H]2/C=C\CN(C(=O)c3ccccc3)[C@@H](C)C(=O)N2Cc2ccc(F)cc2)cc1	-7	i	13%	i	-4	?
CSc1nc(N)nc2c1ncn2CC(=O)N[C@H](CO)Cc1c[nH]c2ccccc12	-5	i	-23%	i	7	0%
C=CC12C=CC=CN1C(C(=O)OC)=C(C(=O)OC)C(C(=O)OC)=C2C(=O)OC (stereo unspecified)	2	i	-10%	18µM*	6	-90%
CC(=O)c1cccc(-c2ccnc3c2CC(C(=O)NCCc2ccccc2)O3)c1 (stereo unspecified)	nt	2.3µM*	nt	3.3µM*	nt	nt
Cc1cc(Br)cc2c(C(=O)Nc3c(C)n(C)n(-c4ccccc4)c3=O)cc(-c3cccs3)nc12	-13	i	9%	i	-10	-2%
O=C(NNS(=O)(=O)c1ccc(Br)cc1)c1ccncc1	-6	i	1%	i	-4	4%
CC(C)CCCCCCCCCCCCC(=O)NCC(=O)NC1C(C)OC(Nc2ncnc3nc[nH]c23)C(O)C1O (stereo unspecified)	18	0.01µM*	23%	?	11	30%
SMILES	hERG WT inh	KB-3-1 cytotox	MCF10A rereplic	KB-V1 cytotox	KCNH2 3.1 block	SW480 rerep
CC(C)c1ccc(-c2cc(C(=O)N3N=C(C(F)F)CC3(O)C(F)F)c3ccccc3n2)cc1 (stereo unspecified)	9	?	4.5µM*	?	-8	?
COc1cccc(C2C(C(=O)c3cc4ccccc4o3)=C(O)C(=O)N2CCN(C)C)c1OC (stereo unspecified)	-9	i	-6%	i	-14	2%
O=C(NC(=S)NC1CCCCC1)c1ccc(F)cc1	-4	i	-1%	i	-28	-8%
O=C1CC(c2ccccc2)CC(O)=C1C=NC1CCCCCC1 (stereo unspecified)	-5	i	-7%	i	-7	-4%
O=C(c1ccccc1)N1CCN(c2ccc(N3CCOCC3)nn2)CC1	7	i	0%	i	6	-7%
Cc1nc2c(OCC(=O)c3ccc(F)cc3)cccn2c1N(C)Cc1cccs1	nt	i	nt	i	nt	nt
CCN1C(=O)c2ccccc2S(=O)c2ccc(C(=O)N3CCN(c4cccc(C)c4)C(C)C3)cc21 (stereo unspecified)	nt	18µM*	nt	i	nt	nt
Cc1ccc2nc3ccc(N4CCCC4)nn3c(=O)c2c1	1	i	2%	?	3	0%
N#CC1=C(Nc2ccccc2)SC=C(c2ccccc2)N=C1N1CCOCC1	16	i	?	i	-6	?
COc1ccc(/C=C(/NC(=O)c2ccc(Br)cc2)C(=O)Nc2cccc(C(=O)O)c2)cc1	-13	i	nt	i	-6	nt
Cc1ccc(NC(=O)c2cc(S(=O)(=O)Nc3ccc(C)cc3)cs2)cc1	-17	?	6%	4.1µM*	1	?
Cc1ccc(NC2=C(Cl)C(=O)OC2OC(=O)c2ccco2)cc1 (stereo unspecified)	-8	i	?	i	-9	21µM*
CCc1ccc(/C=N/NC(=O)c2cc(-c3ccccc3OC)nc3ccccc23)s1	1	?	-1%	i	5	1%[9.22 µM]
O=C(NC1CCCCC1)C(c1ccnc2ccccc12)n1c(=O)c(-c2ccccc2)nc2ccccc21 (stereo unspecified)	nt	18µM*	nt	23µM*	nt	nt
O=C(O)COc1ccccc1/C=C1\SC(=Nc2ccc(F)cc2)N(c2ccc(F)cc2)C1=O	-16	i	6.5µM*	?	3	?
OC(CN1C2=NCCCN2c2ccccc21)c1ccc(Cl)cc1 (stereo unspecified)	0	i	5%	i	-74*	-5%
CC(C)N=C(NS(=O)(=O)c1ccccc1)C(Cl)(Cl)Cl	5	5.8µM*	5.8µM*	23µM*	-5	5.8µM*
CC(CNC(=O)CCS(=O)(=O)c1ccc2c(c1)NC(=O)CO2)c1ccccc1 (stereo unspecified)	5	i	9%	i	-3	-15%
Cc1ccc(C(OCC(O)CNC(CO)C(O)c2ccc([N+](=O)[O-])cc2)c2ccccc2)cc1 (stereo unspecified)	6	i	?	16µM*	-5	?
